Assay results reported in ChEMBL document CHEMBL1201862, “PubChem BioAssay data set” (2004).
Among all 1,200 compounds or so, about 140 (12%) were called active. The rule behind the calls is not given here. This excerpt belongs to a sample that is enriched for actives.

Experiment: CFTR-F508del correctors, dose response, FRT cells, YFP quenching, cherry-pick (AID 743402)
Type: functional, cell-based

| SMILES | AbsAC35 |
| --- | --- |
| O=C(Nc1ccccc1)N1CCCCN2[C@@H](CO)[C@H](c3ccc(C#Cc4ccccc4)cc3)[C@@H]2C1 | 31.2 µM (active) |
| O=C1NC(=O)C(=Cc2c(Cl)cccc2Cl)C(=O)N1 | 29.4 µM (active) |
